Giardia killer = Giardia lamblia killing; Giardia lamblia trophozoite viability; activity change, % at 7.66 µM, hits read low; actives 0.15% (n = 340,000); in the data active = activity change below about -80%; inconclusive = between about -30% and that limit;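 note: parasites exposed to compound for two days anaerobically before the ATP read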
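Compounds were tested on trophozoites seeded at 100 cells/well and held 48 hrs at 37 deg C anaerobically. An ATP-based luminescent kit measured the remaining live cells.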
RORgamma inh = blocks mouse ROR gamma transcriptional activity. P51450. Drosophila S2 Gal4-RORgamma UAS-luciferase reporter, 20 h. Potency, µM (series often up to 53.6 µM), actives largely listed as inhibitors. actives 5.4% (n = 310,000); note: nearly all actives have a fitted effect of over 60% in size
Target sequence (P51450 whole entry, looked up, the tested form may be a part): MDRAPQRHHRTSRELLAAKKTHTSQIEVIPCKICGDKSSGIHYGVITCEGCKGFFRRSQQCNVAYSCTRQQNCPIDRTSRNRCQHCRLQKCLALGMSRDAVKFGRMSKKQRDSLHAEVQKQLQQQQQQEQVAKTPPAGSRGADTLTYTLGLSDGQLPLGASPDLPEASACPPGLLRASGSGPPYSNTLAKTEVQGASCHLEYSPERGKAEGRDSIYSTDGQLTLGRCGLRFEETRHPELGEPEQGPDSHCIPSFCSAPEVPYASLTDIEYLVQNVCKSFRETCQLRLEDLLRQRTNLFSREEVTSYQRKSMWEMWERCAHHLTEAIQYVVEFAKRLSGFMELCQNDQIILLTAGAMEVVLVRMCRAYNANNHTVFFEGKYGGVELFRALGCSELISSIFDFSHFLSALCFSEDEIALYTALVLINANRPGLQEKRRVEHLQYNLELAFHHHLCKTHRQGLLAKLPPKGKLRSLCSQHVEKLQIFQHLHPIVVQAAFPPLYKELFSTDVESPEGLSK
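Stably transfected Drosophila Schneider cells are the test system, with ROR gamma fused to Gal4 and luciferase under UAS control; luminescence is read after 20 hr of 700 uM copper sulfate induction at ambient temperature.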
Integrin act MD = integrin-mediated muscular dystrophy alleviation activation; alpha7betagal myoblasts, beta-gal FDG fluorescence, 48 h; Potency, µM (series often up to 38.3 µM), hits mostly activators; actives 0.064% (n = 350,000); AID 624291; note: nearly all actives have a fitted effect of over 60% in size
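Alpha7betagal+/- myoblasts (passage 13) were plated 16-24 hr, then exposed to compounds (1:260 dilution of DMSO stock) for 48 hours at 37C. After MPER lysis, β-galactosidase reporter activity was read as FDG fluorescence (ex 480/em 540) after 30 minutes.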
VP16 counter = Gal4-VP16 reporter inhibition counter-screen; Drosophila S2 Gal4-VP16 UAS-luciferase, luminescence, 20 h; Potency, µM (top dose mostly 53.6 µM), hits mostly inhibitors; actives 3.5% (n = 310,000); AID 2546;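 note: Gal4-VP16 expression switched on by copper sulfate through the metallothionein promoter; nearly all actives have a fitted effect of over 50% in size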
ERG Ets-DNA blk = inhibitors of human ERG Ets domain-DNA interaction; P11308; actives 0.028% (n = 370,000); fluorescence polarization, His-ERG Ets domain / labelled DNA; AID 624246; Potency, µM (doses to about 76.9 µM), most hits filed as inhibitors; active = well fitted inhibition curve with a large enough effect in the polarisation, with a control signal flat; inconclusive = small, poorly fitted or top-dose-only effect, or effect the other way, or a change in a side signal; inactive = no such curve, though single readings can be large or run the other way; the % refers to the polarisation;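 note: polarization taken with two DNA probes labelled with fluorescein and Texas red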
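His-tagged ERG Ets domain (1 uM in the protein solution; 300mM KCl, 50mM Tris-HCl, 1mM EDTA, 1mM DTT, pH 7.5) received compound, then a probe mix of 5 nM fluorescein-DNA and 100nM Texas-615-DNA. Fluorescence polarization was read for both dyes.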
Numbers stand for hits; n = inactive; u = inconclusive; x = no result shown; [ ] = another dose, or the depositor's remark. This excerpt belongs to a sample that is enriched for hits. Unless noted, calls come from the whole dose curve; as a rule, active = well fitted curve in the direction sought with a large enough effect; inconclusive = small, poorly fitted or top-dose-only effect, or another doubt; inactive = no such curve, though single readings can be large; an effect the other way counts as inactive or inconclusive.

SMILES | Giardia killer | RORgamma inh | Integrin act MD | VP16 counter | ERG Ets-DNA blk
Cc1cc2ncn(/N=C/c3ccc([N+](=O)[O-])s3)c2cc1C | -98 | n | n | n | x
CCC(C)[C@H](N)c1nnc(SCc2ccc(Cl)c(Cl)c2)o1 (some centres undefined) | x | x | x | x | n
CSC(=S)N/N=C/c1ccc(Br)cc1 | n | 0.32µM | n | 1.8µM | n
CCC(=O)c1ccc(OCC(=O)OCC(=O)c2c(N)n(C)c(=O)n(C)c2=O)cc1 | n | x | n | x | n
Cc1cc2c([nH]c3ccccc32)c(C)n1 | n | 1µM | n | n | n
Brc1ccc(C2C3=C(Nc4ncnn42)c2ccccc2OC3c2ccncc2)cc1 (centres undefined) | n | u | n | n | n
CC(/C=C/c1cccc([N+](=O)[O-])c1)=N\NC(=O)c1ccncc1 | n | 5.01µM | n | 10µM | n
O=C(NNC(=O)c1cc(Cl)ccc1O)c1cccs1 | n | 13µM | n | n | n
CCOC(=O)CCN1C(=O)[C@H]2[C@H]3[C@H](O)[C@H](O)C/C(=N/NC(=O)OCc4ccccc4)[C@H]3CC[C@@H]2C1=O | x | n[10 µM] | x | n[10 µM] | x
COc1cccc(C2CC(=O)Nc3cc4c(cc32)CCC4)c1 (centres undefined) | n | u | n | 13µM | n
CCc1ccccc1NC(=O)C1COc2ccccc2O1 (centres undefined) | n | n | n | n | n
COc1ccc(N=c2scc(-c3ccc(S(=O)(=O)N4CCOCC4)cc3)n2CCCO)cc1 | x | u | x | 5.6µM | x
C=CCNC(=S)NNC(=O)c1ccncc1 | n | 10µM | n | n | n
COc1ccc(Cl)cc1-c1n[nH]c(=S)n1C | n | u | n | n | n
N#C/C(=C(/O)COC(=O)CCCNC(=O)c1ccc(Cl)cc1)c1nc2ccccc2[nH]1 | n | 11µM | n | u | n
COc1cccc(C2=Nn3c(nnc3-c3ccccc3O)SC2)c1 | n | u | n | u | n
C=CCSc1n[nH]c(-c2cccs2)n1 | n | 11µM | n | u | n
CCCC(=O)N(CCc1ccc(OC)cc1)Cc1nc2ccccc2c(=O)[nH]1 | n | 10µM | n | u | x
Cc1ccc2nc(NC(=O)CCCC(=O)O)sc2c1 | n | 1.12µM | n | 0.794µM | n
O=C(N/N=C\c1ccc[nH]1)C1COc2ccccc2O1 (centres undefined) | n | 11µM | n | u | n
COc1ccccc1NC(=S)N(CCCN1CCOCC1)Cc1cn(C)c2ccccc12 | n | u | n | n | n
O=NNc1nc2ccccc2n1Cc1ccccc1 | n | 1.8µM | n | 2.8µM | n
O=C(CSCc1ccco1)Nc1cc(C(F)(F)F)ccc1N1CCOCC1 | n | n[10 µM] | n | n | x
Cc1ccc(-c2cc(-c3ccc(C)cc3O)[nH]n2)cc1 | n | 4µM | u | 7.1µM | n
O=C(Nc1cnc2ccccn2c1=O)c1ccc(Cl)cc1Cl | n | 2.5µM | n | u | n
SMILES | Giardia killer | RORgamma inh | Integrin act MD | VP16 counter | ERG Ets-DNA blk
O=C(NC(=S)Nc1ccc(Cc2ccncc2)cc1)c1ccc(F)cc1 | n | 4.47µM | n | u | n
COc1cc(OC)c(NC(=S)Nc2cccc(C)c2)cc1Cl | n | 10µM | n | u | n
CC(=NNc1nc2ccccc2s1)c1ccncn1 | n | x | n | x | x
C=CCSc1nc2sc3c(c2c(=O)n1CC)CCc1ccccc1-3 | n | 10µM | n | u | n
O=C(N[C@@H]1C[C@H]2CC[C@@H]1C2)c1ccco1 | n | n | n | n | n
Fc1ccc(-n2ncc3c(N4CCN(c5ccccc5F)CC4)ncnc32)cc1 | x | x | x | x | n
N#CCC(=O)Nc1ncc(Cc2ccccc2Cl)s1 | n | 12.6µM | n | u | n
CCOC(=O)C1CCCN(S(=O)(=O)CCNC(=O)c2ccc(F)cc2)C1 (centres undefined) | n | x | n | x | n
CCN1CCN(C(=S)c2ccc(-c3ccccc3)cc2)CC1 | n | n | n | n | n
Cc1ccc(S(=O)(=O)NNC(=O)c2snnc2C)cc1 | n | n | n | n | n
CC1CCCC(NC(=O)CSC2CCCCC2)C1C (centres undefined) | n | n | n | u | n
O=C(N=Nc1c(O)[nH]c2ccccc12)c1ccc2c(c1)OCO2 | -82.2 | u | n | u | n
O=C(Nc1nc(-c2ccccn2)cs1)C1CC1 | n | 16µM | n | u | n
CC(=O)Nc1ccccc1OCC(=O)c1cc(C)n(Cc2cccs2)c1C | n | n | n | 1.3µM | n
Cn1c(/C=N/O)nc2ccccc21 | n | n | u | n | n
CN(C(=O)CCc1nnc(CCCCc2ccccc2)o1)C1CCOCC1 | n | n | n | n | n
CN(C)CCCN(C(=O)c1ccc([N+](=O)[O-])s1)c1nc2cc3c(cc2s1)OCCO3 | n | 12.6µM | n | u | n

Assay outcomes as filed in PubChem.
